Experimental data taken from PubChem BioAssay (Tox21).
Inconclusive results are not listed. Unmarked numbers belong to inactive results. The call rests on the fitted dose curve.

Assay: qHTS assay to identify small molecule agonists of the AP-1 signaling pathway - cell viability counter screen (AID 1159525); further: nearly all actives have a fitted effect of over 55% in size
Settings: ME-180 (cervical carcinoma) AP-1-bla cells viability, ATP luminescence, 5 h; series mostly up to 76.8 µM; viability change, negative = cytotoxic: at the top concentration
Text: National Center for Advancing Translational Sciences [NCATS]
NIH Chemical Genomics Center [NCGC]
U.S. Environmental Protection Agency [EPA]
National Institutes of Environmental Health Sciences [NIEHS]
National Toxicology Program [NTP]
U.S. Food and Drug Administration [FDA]
Activator protein-1 (AP-1), a transcription factor, plays an important role in tumor genesis by regulating genes involved in cell proliferation, differentiation, apoptosis, and angiogenesis. AP-1 activity is induced by a complex network of signaling pathways that involves extracellular signals, such as growth factors. The AP-1 protein complex formed from c-Fos and c-Jun binding to the AP-1 response element results in transcriptional activation of genes containing such elements within their promoter.
Low molecular weight molecules have been discovered and developed to modulate various components of these signaling pathways, for example, MAP kinase inhibitors. However, many points of pathway modulation remain untested due to the lack of chemical probes making this signaling locus of general interest.
Using a beta-lactamase reporter-gene under control of the AP-1 response element, a cell-based assay [CellSensor(TM) AP-1-bla ME-180 developed by Invitrogen Corp.] was used to measure EGF-induced signaling. The Tox21 10K library compounds were measured for their ability to positively modulate the action of EC50 EGF on reporter gene activity. Compounds were screened in a 15-pt titration series in 1536-well format. The cytotoxicity of the Tox21 compound library against this cell line was tested in parallel by measuring the intra cellular ATP content in the same wells.
Tox21 Assay Protocol Summary:
2500 cells/5uL in Opti-MEM medium containing 0.5% dialyzed FBS, 0.1 mM NEAA, 1 mM sodium pyruvate and 10 mM HEPES was dispensed into 1536-well black wall/clear bottom plates using a Multidrop dispenser and cells were cultured at 37 degrees Celsius overnight. Next day 23 nL of compounds dissolved in DMSO, positive controls or DMSO were delivered to each well using a pin tool. The plates were incubated at 37 degrees Celsius for 5 hours. 1 uL of LiveBLAzerTM B/G FRET substrate (Solution A+B+C+D) was added to each well using a Flying Reagent Dispenser. After incubated at room temperature for 2.5 hours the plates were measured on an EnVision plate reader at Excitation 405nm, Emission1=460nm and Emission 2=530nm. The %Activity was determined from the ratio of 460nm/530nm.
After the plates were read for Beta-Lactamase assay on Envision; 3 ul Cell Titer Glo (Promega) was added to measure the cytotoxicity and the plates were then incubated at RT in dark for 30 min. The luminescence was read on ViewLux (Perkin Elmer, Shelton, CT) using 6 sec exposure. ViewLux data was expressed as relative luminescence units.
For primary data analysis, raw plate reads for each titration point were first normalized relative to […] EGF control (100%) and DMSO only wells (basal, 0%).
For primary data analysis for viability assay, raw plate reads for each titration point were first normalized Tetra n-octyl ammonium bromide control (-100%) and DMSO (control, 100%).

Row | Structure (SMILES) | viability change, negative = cytotoxic
1 | O=C(Oc1ccc(Br)cc1)N1CCN2CCC1CC2 | 0.922%
2 | COc1ccc2c(c1OC)CN1CCc3cc4c(cc3C1C2)OCO4 (stereo not given) | 5.56% [at 35.3 µM]
3 | CCOP(=S)(OCC)Oc1ncn(-c2ccccc2)n1 | -6.61%
4 | CNC(=O)O/N=C(\C)SC | -10.9%
5 | CCC(=O)c1ccccc1 | 0.108%
6 | C[C@]12CC[C@H]3[C@@H](CCC4=CC(=O)CC[C@@]43C)[C@@H]1CC[C@@H]2C(=O)O | 3.46% [at 35.3 µM]
7 | CCCCOC(=O)c1ccccc1C(=O)O | -1.23%
8 | CCOC(=O)C1(c2ccccc2)CCN(CCc2ccc(N)cc2)CC1 | -4.66% [at 35.3 µM]
9 | CCSC(=O)N(CC)C1CCCCC1 | 0.053%
10 | CC1CCC(=O)O1 (stereo not given) | 0.941%
11 | C#C[C@]1(O)C=C[C@H]2[C@@H]3CCC4=CC(=O)CC[C@@H]4[C@H]3CC[C@@]21CC | -0.291% [at 35.3 µM]
12 | O=C(Nc1ccccc1)N(Cc1ccc(Cl)cc1)C1CCCC1 | -1.61%
13 | Cc1nc(N)nc(N)n1 | -8.33%
14 | CCC1(c2ccccc2)C(=O)NC(=O)NC1=O | -9.42%
15 | CCCSC(=O)Cl | -6.56%
16 | CCOC(=O)CP(=O)(OCC)OCC | -8.57%
17 | CC1COC2(c3ccccc3Cl)c3cc(Cl)ccc3NC(=O)CN12 (stereo not given) | -18.2% [at 35.3 µM]
18 | CS(=O)(=O)c1cc(C(F)(F)F)ccc1C(=O)c1cnoc1C1CC1 | 1.98%
19 | CC(C)(C)C(=O)C(Oc1ccc(Cl)cc1)n1cncn1 (stereo not given) | -6.19%
20 | CCCCOP(=O)(O)OCCCC | -3.88%

Row | Structure (SMILES) | viability change, negative = cytotoxic
21 | OCCBr | 0.435%
22 | COc1cc2c(cc1OC)[C@@]13CCN4CC5=CCO[C@H]6CC(=O)N2[C@H]1[C@H]6[C@H]5C[C@H]43 | -0.461%
23 | CCCCOC(=O)c1ccccc1N | -10.6%
24 | ClCC(Cl)Cl | -2.91%
25 | CCC1(c2ccccc2)C(=O)N=C(O)NC1=O (stereo not given) | 3.22%
26 | OC(c1ccc(F)cc1)(c1cncnc1)c1ccccc1Cl (stereo not given) | -7.02%
27 | CN1CCC(O)(c2ccc(F)cc2)C(C(=O)c2ccc(F)cc2)C1 (stereo not given) | 12.1% [at 35.3 µM]
28 | Cc1ncc2n1-c1ccc(Cl)cc1C(c1ccccc1F)=NC2 | -15.1% [at 35.3 µM]
29 | CC(C)CC#N | -7.88%
30 | CCOP(=O)(N=C1SCCS1)OCC | 0.0687%
31 | CCC(C)n1c(=O)[nH]c(C)c(Br)c1=O (stereo not given) | -9.54%
32 | CCOc1nc(C(Cl)(Cl)Cl)ns1 | -4.93%
33 | Cc1cc(C)nc(Nc2ccccc2)n1 | 5.22%
34 | COc1ccc(C(=O)N2CCCC2=O)cc1 | -4.61% [at 35.3 µM]
35 | CNC(=O)N(C)c1nc2ccccc2s1 | -6.3%
36 | O=c1oc2ccccc2c(O)c1C1CCCc2ccccc21 (stereo not given) | -11.3%
37 | C[C@]12CC[C@H]3[C@@H](CC=C4C[C@@H](O)CC[C@@]43C)[C@@H]1CC[C@@H]2O | 3.57% [at 35.3 µM]
38 | CN1CCN(C(=O)O[C@H]2c3nccnc3C(=O)N2c2ccc(Cl)cn2)CC1 | -25.8% [at 35.3 µM]
39 | CCOP(=S)(Oc1cnc(C(C)(C)C)nc1)OC(C)C (stereo not given) | 0.719%
40 | O=C1OC(CCN2CCCCC2)OC1(c1ccccc1)c1ccccc1 (stereo not given) | 3.91% [at 35.3 µM]
